Reference: PubChem BioAssay (NCATS)
Results filed as inconclusive are left out. Active and inactive are the calls of the source. Unless noted, calls come from the whole dose curve; as a rule, active = well fitted curve in either direction with a large enough effect (not every such curve was filed as active); inconclusive = small, poorly fitted or top-dose-only effect, or another doubt; inactive = flat fitted curve, though single readings scatter.

How the values were obtained:
[1] = molecular target: Lysosomal acid glucosylceramidase (Homo sapiens) (UniProt P04062); experiment: Glucocerebrosidase-p2 (AID 348; in the data active = potency below about 10 µM; note: potency is the fitted concentration of half-maximal effect); settings: purified GBA, blue fluorogenic substrate, 40 min
In short: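 Compounds titrated from 0.6 nM upwards against 0.2 nM enzyme in pH 5.9 citric acid/KH2PO4, taurocholate, tween-20; blue fluorogenic substrate 80 uM, 40 min room temperature, stopped and read Ex 365/Em 440 for AC50.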

[2] = AP1 Signaling Pathway (AID 357); settings: ME-180 AP-1-bla reporter, EGF-induced, beta-lactamase ratio, 5 h; at 7.69 µM (top of the series) unless noted;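 note: ME-180 reporter cells stimulated with EGF at its EC50 level; % is set by controls: 0 for no effect and ±100 for the full control effect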
In short: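 Cells are seeded overnight, exposed to compound titrations and an EC50 level of EGF for 5 hours at 37 °C, then loaded with CCF4 dye for 2.5 hours. Beta-lactamase activity under the AP-1 element is read as a blue/green ratio.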

[3] = NFAT Signaling Pathway (AID 444); settings: Jurkat NFAT-bla M1, carbachol, beta-lactamase ratio, 5 h; at 7.69 µM (top of the series) unless noted;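 note: carbachol stimulus at about its EC50 of 1 µM final; % is set by controls: 0 for no effect and ±100 for the full control effect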
In short: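 Read-out: CCF4 FRET ratio (460 nm/530 nm) after 1 h RT dye loading, used for %activity and AC50 from titration series. Cells: Jurkat NFAT-β-lactamase/M1 line, treated with compound plus 1 uM carbachol for 5 h, 37 °C.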

[4] = Stat Signaling Pathway (AID 446); settings: ME-180 SIE beta-lactamase reporter, IL-6 stimulated, 5 h; at 7.69 µM (top of the series) unless noted;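 note: ME-180 cervical cancer cells given 40 pM IL-6 alongside compound; SIE-controlled beta-lactamase reporter measured as 460/530 nm FRET emission ratio; % is set by controls: 0 for no effect and ±100 for the full control effect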
In short: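 Reporter line: ME-180 cervical carcinoma, SIE-beta-lactamase. Treatment: compound with 40 pM IL-6, 5 hrs, 37 C, in low-serum OPTI-MEM with 10 mM HEPES pH 7.3. Detection: 460/530 nm fluorescence.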

[5] = molecular target: Glucocorticoid receptor (Homo sapiens) (UniProt P04150); experiment: GR-EFC Redistribution (AID 451; calls by dose curve; note: potency is the fitted concentration of half-maximal effect); settings: CHO-K1 GR-EFC translocation, beta-gal luminescence, 2 h
In short: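 Translocation of GR-ED fusion to nuclear EA restores b-gal, read by luminescence after 1 h room-temperature detection. Engineered CHO-K1 biosensor cells, 1,000/well, exposed 2 h at 37 C to titrations up to 46 uM final.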

[6] = molecular target: Mitogen-activated protein kinase 10 (Mus musculus) (UniProt Q61831); experiment: JNK3 AlphaScreen Assay (AID 530); settings: JNK3 lysate, c-Jun phosphorylation; series mostly up to 57.1 µM;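 note: kinase came from lysate of stimulated human HepG2 cells; signal reports phosphorylation of biotinylated GST-cJun 1-79 at Ser73 with 10 µM ATP; % is set by controls: 0 for no effect and ±100 for the full control effect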
In short: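 Room-temperature AlphaScreen kinase assay; pre-activated HepG2 lysate as JNK3 source, biotin-GST-cJun(1-79) substrate, 10 uM ATP, compound 15 min preincubation.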

[7] = molecular target: Cytochrome P450 3A4 (Homo sapiens) (UniProt P08684); experiment: qHTS Assay for Activators of Cytochrome P450 3A4 (AID 885; active = well fitted curve in the direction sought with a large enough effect; an effect the other way counts as inactive or inconclusive; note: nearly all actives have a fitted effect of over 65% in size); settings: recombinant CYP3A4, Luciferin-PPXE luminescence, 60 min; series mostly up to 57.1 µM
In short: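 Signal was normalized against complete inhibition by 57 uM ketoconazole. The reaction used 20nM CYP3A4 with 25uM Luciferin-PPXE, 10-min compound preincubation and a 60-min NADPH-supported step at RT.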

[8] = qHTS Assay for Lipid Storage Modulators (AID 1519; calls by dose curve); settings: Drosophila S3 cells, BODIPY lipid droplet/cell ratio, laser cytometry, cells loaded with oleic acid; for activity change, negative = inhibition: at 57.5 µM (top of the series)
In short: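 Cells seeded at 5,000 per well were treated with compounds over a concentration series and loaded with oleic acid (400 uM, as added). Lipid droplet fluorescence (488 nm excitation, 500-530 nm channel) was read by laser-scanning cytometry and normalized to 20 uM Triacsin C.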

[9] = molecular target: Dual specificity protein kinase CLK4 (Homo sapiens) (UniProt Q9HAZ1); experiment: qHTS Assay for Inhibitors of CDC-like Kinase 4 (ADP-FP Assay) (AID 1795; active = well fitted curve in the direction sought with a large enough effect; an effect the other way counts as inactive or inconclusive;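 note: recombinant human CLK4 phosphorylating RS repeat peptide at 1 µM ATP; % is set by controls: 0 for no effect and ±100 for the full control effect; nearly all actives have a fitted effect of over 60% in size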); settings: Transcreener ADP fluorescence polarization; series mostly up to 50 µM
In short: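 Clk4 6.25 nM; RS peptide 100 uM; ATP 1 uM; 25 mM Tris pH 7.5, 10 mM MgCl2; 1 h reaction. ADP detected via antibody/orange tracer FP displacement; TG003 positive control.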

[10] = Primary qHTS for small molecule stabilizers of the endoplasmic reticulum resident proteome: Secreted ER Calcium Modulated Protein (SERCaMP) assay (AID 1508630; active = well fitted curve in the direction sought with a large enough effect; an effect the other way counts as inactive or inconclusive; note: % is set by controls: 0 for no effect and ±100 for the full control effect); settings: SH-SY5Y GLuc-SERCaMP (Gaussia luciferase released on ER calcium loss) secretion, thapsigargin, luminescence; series mostly up to 38.4 µM
In short: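 GLuc-SERCaMP-expressing SH-SY5Y cells, pretreated 16 h with compound, are challenged with thapsigargin to empty ER calcium stores; after 4 h, coelenterazine is added directly to the medium and luminescence is imaged.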

[11] = molecular target: Cytochrome P450 1A2 (Homo sapiens) (UniProt P05177); experiment: p450-cyp1a2 (AID 410; calls by dose curve; note: potency is the fitted concentration of half-maximal effect;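 for activity change, negative = inhibition: -100% = full effect of reference inhibitor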); settings: recombinant CYP1A2, luciferin-ME demethylation, luminescence; series mostly up to 57 µM
In short: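 Inhibition was calculated relative to 57 uM furafylline (full inhibition). The reaction used human CYP1A2 at 20nM with Luciferin-ME at its Km, 100uM, driven by an NADPH-regenerating system for 60 min at room temperature.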

[12] = molecular target: Glucocorticoid receptor (Homo sapiens) (UniProt P04150); experiment: GR-GFP Redistribution (AID 450;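 active = compounds whose dose series gives a full or clear partial fitted curve of increased nuclear translocation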; note: potency is the fitted concentration of half-maximal effect); settings: U2OS GR-GFP nuclear translocation, laser cytometry, 2 h
[13] = molecular target: 3',5'-cyclic-AMP phosphodiesterase 4B (Homo sapiens) (UniProt Q07343); experiment: qHTS Assay for Inhibitors of PDE-IV (AID 607; active = well fitted activation curve with a large enough effect in the main read-out, with a control signal flat, not every such curve was filed as active; note: % of control where 0% means no effect); settings: HEK293 ACTOne CNG channel cells, membrane potential fluorescence; series mostly up to 22.9 µM
In short: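 Cell-based read-out of cAMP via a modified cyclic nucleotide-gated channel and membrane potential dye (535/590 nm) in HEK293 cells expressing PDE4 endogenously. Compounds tested up to 22.9 uM final; 100 uM RO 20-1724 reference.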

[14] = molecular target: Ubiquitin carboxyl-terminal hydrolase 1 (Homo sapiens) (UniProt O94782); experiment: Inhibitors of USP1/UAF1: Pilot qHTS (AID 504865; active = well fitted curve in the direction sought with a large enough effect; an effect the other way counts as inactive or inconclusive;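 note: rhodamine fluorescence freed from ubiquitin-rhodamine substrate followed over time; top concentration of the series differs between compounds; % is set by controls: 0 for no effect and ±100 for the full control effect; nearly all actives have a fitted effect of over 35% in size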); settings: purified USP1/UAF1, Ub-rhodamine cleavage fluorescence; series mostly up to 54.9 µM
In short: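 In 50mM HEPES pH 7.8 containing 0.5mM EDTA, 1mM TCEP, 0.1 mg/ml BSA and 0.01% Tween-20, 1nM USP1/UAF1 is exposed to compound for 15 min, then Ub-Rho (150nM final) is added and fluorescence is read over time.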

[15] = molecular target: Cytochrome P450 3A4 (Homo sapiens) (UniProt P08684); experiment: qHTS Assay for Inhibitors and Substrates of Cytochrome P450 3A4 (AID 884; active = well fitted curve in the direction sought with a large enough effect; an effect the other way counts as inactive or inconclusive; note: % is set by controls: 0 for no effect and ±100 for the full control effect; nearly all actives have a fitted effect of over 50% in size); settings: recombinant CYP3A4, Luciferin-PPXE luminescence; series mostly up to 57.1 µM
In short: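 20 nM human CYP3A4 with 25 uM Luciferin-PPXE (at KM) in 200 mM KPO4, preincubated 10 min with compound; NADPH regeneration started a 60 min RT reaction. Luciferin detected by luminescence, normalized to 57 uM ketoconazole as full inhibition.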

[16] = qHTS Assay for Identification of Small Molecule Agonists for Hypoxia Response Element Signaling Pathway (AID 914; active = well fitted activation curve with a large enough effect in the signal ratio, with a control signal flat, not every such curve was filed as active; the % refers to the signal ratio; note: % of control where 0% means no effect); settings: ME-180 (cervical carcinoma) HRE-bla reporter, beta-lactamase ratio, CoCl2, 17 h; activation: stronger effect = higher value
In short: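 Compounds in a titration series were added to ME-180 reporter cells alongside an EC50 level of CoCl2. After 17 hours, beta-lactamase activity was read as the 460nm/530nm emission ratio of CCF4, giving AC50 values.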

[17] = measured here: cell count channel max response
[18] = measured here: lipid channel max response

Ubiquitin carboxyl-terminal hydrolase 1 (Homo sapiens), sequence (O94782 whole entry, looked up): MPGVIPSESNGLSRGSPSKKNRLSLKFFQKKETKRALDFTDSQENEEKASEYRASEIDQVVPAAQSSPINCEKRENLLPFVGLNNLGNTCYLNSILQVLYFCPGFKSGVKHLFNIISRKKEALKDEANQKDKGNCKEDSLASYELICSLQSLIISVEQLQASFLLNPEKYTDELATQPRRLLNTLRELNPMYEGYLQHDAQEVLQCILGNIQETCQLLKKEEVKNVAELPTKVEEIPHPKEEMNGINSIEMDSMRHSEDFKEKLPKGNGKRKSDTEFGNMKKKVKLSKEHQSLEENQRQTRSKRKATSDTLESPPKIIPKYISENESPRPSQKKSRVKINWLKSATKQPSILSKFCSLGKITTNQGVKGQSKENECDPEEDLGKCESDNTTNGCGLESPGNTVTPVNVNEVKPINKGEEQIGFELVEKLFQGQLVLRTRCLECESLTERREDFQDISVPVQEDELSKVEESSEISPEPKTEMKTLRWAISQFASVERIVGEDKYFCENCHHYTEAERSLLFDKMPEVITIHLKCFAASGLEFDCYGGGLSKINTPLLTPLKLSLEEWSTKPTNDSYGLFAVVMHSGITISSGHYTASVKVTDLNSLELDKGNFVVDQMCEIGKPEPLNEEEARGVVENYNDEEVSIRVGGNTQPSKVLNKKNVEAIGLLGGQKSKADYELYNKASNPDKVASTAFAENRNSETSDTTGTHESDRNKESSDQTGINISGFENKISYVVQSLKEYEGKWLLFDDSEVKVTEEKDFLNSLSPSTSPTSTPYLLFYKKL
Glucocorticoid receptor (Homo sapiens), sequence (P04150 whole entry, looked up, the tested form may be a part): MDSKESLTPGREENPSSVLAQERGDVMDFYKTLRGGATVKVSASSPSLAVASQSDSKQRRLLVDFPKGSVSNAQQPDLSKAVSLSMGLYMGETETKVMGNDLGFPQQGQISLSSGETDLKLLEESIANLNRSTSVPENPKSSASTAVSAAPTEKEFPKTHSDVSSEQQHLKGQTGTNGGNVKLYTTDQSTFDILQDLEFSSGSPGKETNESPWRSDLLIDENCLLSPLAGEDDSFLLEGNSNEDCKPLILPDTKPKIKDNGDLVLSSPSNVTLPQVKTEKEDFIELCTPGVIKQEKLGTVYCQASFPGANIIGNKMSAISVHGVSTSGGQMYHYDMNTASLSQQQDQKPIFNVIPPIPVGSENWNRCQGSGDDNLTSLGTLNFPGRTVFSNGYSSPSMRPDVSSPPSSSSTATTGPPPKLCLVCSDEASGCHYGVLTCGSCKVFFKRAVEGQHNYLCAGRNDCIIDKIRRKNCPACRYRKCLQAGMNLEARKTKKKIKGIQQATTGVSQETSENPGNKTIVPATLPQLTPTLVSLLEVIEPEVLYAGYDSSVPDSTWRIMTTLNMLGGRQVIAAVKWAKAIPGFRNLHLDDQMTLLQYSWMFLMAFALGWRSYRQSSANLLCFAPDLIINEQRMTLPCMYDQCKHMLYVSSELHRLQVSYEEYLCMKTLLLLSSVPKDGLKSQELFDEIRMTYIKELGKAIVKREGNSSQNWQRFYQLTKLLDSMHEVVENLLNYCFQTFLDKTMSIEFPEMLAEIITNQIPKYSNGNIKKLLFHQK
Cytochrome P450 3A4 (Homo sapiens), sequence (P08684 whole entry, looked up): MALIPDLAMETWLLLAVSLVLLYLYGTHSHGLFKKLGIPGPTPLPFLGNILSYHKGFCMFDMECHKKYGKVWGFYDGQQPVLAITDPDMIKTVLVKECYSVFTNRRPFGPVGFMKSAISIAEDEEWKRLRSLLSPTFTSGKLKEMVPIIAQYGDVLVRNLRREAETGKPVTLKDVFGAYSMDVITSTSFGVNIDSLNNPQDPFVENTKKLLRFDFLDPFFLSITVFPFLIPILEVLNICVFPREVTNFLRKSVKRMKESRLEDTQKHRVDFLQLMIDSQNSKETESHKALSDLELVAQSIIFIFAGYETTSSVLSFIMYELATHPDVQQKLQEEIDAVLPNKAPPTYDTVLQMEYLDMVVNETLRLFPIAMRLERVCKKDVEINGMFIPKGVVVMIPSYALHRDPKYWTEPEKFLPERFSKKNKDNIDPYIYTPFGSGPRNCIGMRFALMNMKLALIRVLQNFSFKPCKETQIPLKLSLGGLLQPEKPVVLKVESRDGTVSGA
Dual specificity protein kinase CLK4 (Homo sapiens), sequence (Q9HAZ1 whole entry, looked up): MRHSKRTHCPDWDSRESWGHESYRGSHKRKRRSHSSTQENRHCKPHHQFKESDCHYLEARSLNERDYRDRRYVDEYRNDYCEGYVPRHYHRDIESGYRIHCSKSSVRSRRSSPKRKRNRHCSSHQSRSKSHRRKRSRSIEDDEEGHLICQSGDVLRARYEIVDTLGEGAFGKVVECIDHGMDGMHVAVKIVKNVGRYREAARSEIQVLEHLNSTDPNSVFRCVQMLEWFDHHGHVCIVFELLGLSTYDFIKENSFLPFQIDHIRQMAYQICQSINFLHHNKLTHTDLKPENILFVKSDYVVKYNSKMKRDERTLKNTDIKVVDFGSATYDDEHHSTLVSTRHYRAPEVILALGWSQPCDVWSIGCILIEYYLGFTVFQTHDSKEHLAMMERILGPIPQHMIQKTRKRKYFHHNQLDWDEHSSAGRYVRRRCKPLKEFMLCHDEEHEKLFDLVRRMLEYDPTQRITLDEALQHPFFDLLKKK
Lysosomal acid glucosylceramidase (Homo sapiens), sequence (P04062 whole entry, looked up): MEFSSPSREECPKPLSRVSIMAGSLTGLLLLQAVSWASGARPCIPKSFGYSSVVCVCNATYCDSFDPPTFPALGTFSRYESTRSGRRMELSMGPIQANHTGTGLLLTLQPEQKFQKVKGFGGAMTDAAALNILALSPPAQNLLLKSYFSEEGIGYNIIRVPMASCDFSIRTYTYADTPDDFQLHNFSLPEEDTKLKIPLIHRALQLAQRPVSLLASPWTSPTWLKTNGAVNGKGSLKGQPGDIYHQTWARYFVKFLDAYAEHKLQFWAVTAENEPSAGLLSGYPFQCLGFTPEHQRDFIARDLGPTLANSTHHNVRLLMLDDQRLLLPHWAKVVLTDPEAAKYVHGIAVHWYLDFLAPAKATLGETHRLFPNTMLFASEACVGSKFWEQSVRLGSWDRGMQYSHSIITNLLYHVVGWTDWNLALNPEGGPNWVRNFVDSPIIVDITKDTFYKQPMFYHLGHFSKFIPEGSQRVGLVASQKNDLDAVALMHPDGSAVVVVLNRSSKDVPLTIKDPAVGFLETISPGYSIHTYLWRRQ
Cytochrome P450 1A2 (Homo sapiens), sequence (P05177 whole entry, looked up): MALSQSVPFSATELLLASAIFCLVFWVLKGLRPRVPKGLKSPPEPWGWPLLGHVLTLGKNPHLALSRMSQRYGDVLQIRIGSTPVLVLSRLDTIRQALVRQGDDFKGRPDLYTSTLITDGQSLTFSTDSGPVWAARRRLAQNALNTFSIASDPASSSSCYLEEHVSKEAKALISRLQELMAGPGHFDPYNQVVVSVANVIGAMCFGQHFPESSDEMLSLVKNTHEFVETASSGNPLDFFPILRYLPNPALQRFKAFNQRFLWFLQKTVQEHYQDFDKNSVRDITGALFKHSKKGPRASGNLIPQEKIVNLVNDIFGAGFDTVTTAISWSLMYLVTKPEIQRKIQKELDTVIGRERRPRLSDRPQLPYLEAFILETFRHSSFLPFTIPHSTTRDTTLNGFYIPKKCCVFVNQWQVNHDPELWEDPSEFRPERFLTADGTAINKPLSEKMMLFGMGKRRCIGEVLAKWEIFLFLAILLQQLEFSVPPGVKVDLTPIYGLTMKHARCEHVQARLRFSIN
3',5'-cyclic-AMP phosphodiesterase 4B (Homo sapiens), sequence (Q07343 whole entry, looked up): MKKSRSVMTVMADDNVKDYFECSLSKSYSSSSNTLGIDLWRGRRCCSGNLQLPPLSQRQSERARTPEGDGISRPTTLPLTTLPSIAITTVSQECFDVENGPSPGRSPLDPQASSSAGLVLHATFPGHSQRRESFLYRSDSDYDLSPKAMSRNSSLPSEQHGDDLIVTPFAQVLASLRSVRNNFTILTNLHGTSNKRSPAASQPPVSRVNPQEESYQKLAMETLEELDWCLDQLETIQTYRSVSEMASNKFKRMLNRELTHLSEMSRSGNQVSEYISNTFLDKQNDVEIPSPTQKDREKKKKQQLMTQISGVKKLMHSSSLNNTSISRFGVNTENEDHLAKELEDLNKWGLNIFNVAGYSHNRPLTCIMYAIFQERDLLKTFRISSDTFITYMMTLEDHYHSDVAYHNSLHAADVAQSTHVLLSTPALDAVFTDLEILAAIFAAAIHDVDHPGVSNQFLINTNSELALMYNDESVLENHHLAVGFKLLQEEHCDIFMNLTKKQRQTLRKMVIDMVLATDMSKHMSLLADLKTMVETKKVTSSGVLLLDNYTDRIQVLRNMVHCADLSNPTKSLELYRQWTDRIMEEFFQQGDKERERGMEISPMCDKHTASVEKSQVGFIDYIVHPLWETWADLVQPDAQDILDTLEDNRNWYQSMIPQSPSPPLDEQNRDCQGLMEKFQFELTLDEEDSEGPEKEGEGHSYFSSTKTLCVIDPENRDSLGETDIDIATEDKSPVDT

COc1ccc(CNc2cc(-c3ccccc3Cl)ncn2)c(OC)c1
19.5%: max response [8, 17]
inactive: Potency [1] > 11.4 µM | activity change, negative = inhibition [2] -3.31% | activity change, negative = inhibition [3] -0.814% | activity, negative = inhibition [4] 7.16% | Potency [5] > 46 µM | outcome [6] | Potency [7] | activity change, negative = inhibition [8] 5.7% | Potency [9] | Potency [10]
25%: max response [8, 18]

CCNc1ncc2nc(C)c(=O)n(Cc3cccs3)c2n1
-5.88%: max response [8, 18]
active: Potency [11] 2 µM
inactive: Potency [1] > 11.4 µM | activity change, negative = inhibition [2] 19% | activity change, negative = inhibition [3] -12.9% | activity, negative = inhibition [4] -7.43% | Potency [12] > 9.22 µM | Potency [5] > 46 µM | outcome [6] | Potency [7] | activity change, negative = inhibition [8] 6.19% | Potency [9] | Potency [10]
-9.24%: max response [8, 17]

CC(=O)NCCNc1ccnc(-c2ccccc2C(F)(F)F)n1
active: Potency [11] 15.8 µM
inactive: Potency [1] > 11.4 µM | activity change, negative = inhibition [2] 0.161% | activity change, negative = inhibition [3] -3.29% | activity, negative = inhibition [4] 11.9% | Potency [12] > 46 µM | Potency [5] > 46 µM | outcome [6] | Potency [13] | Potency [7] | activity change, negative = inhibition [8] 4.45% | Potency [9] | Potency [14] | Potency [10]
8.35%: max response [8, 17]
14.6%: max response [8, 18]

O=c1cnc2cncnc2n1Cc1ccc(F)cc1
-6.15%: max response [8, 18]
-3.3%: max response [8, 17]
inactive: Potency [1] > 11.4 µM | activity change, negative = inhibition [2] 8.77% | activity change, negative = inhibition [3] -27.6% | activity, negative = inhibition [4] -8.63% | Potency [12] > 9.22 µM | Potency [5] > 46 µM | outcome [6] | Potency [7] | activity change, negative = inhibition [8] -2.55% | Potency [9] | Potency [14] | Potency [10]

CCNc1ncc2nc(C)c(=O)n(-c3ccc(OC)cc3)c2n1
15%: max response [8, 18]
11.9%: max response [8, 17]
inactive: Potency [1] > 11.4 µM | activity change, negative = inhibition [2] -29.8% | activity change, negative = inhibition [3] 14.3% | activity, negative = inhibition [4] -9.6% | Potency [12] > 9.22 µM | Potency [5] > 46 µM | outcome [6] | Potency [15] | activation [16] -10.1% | activity change, negative = inhibition [8] 4.59% | Potency [9] | Potency [14] | Potency [10]
active: Potency [11] 15.8 µM

CN1CCN(c2ncnc3ccc(-c4ccc(C(=O)N(C)C)cc4)cc23)CC1
25.5%: max response [8, 18]
23.5%: max response [8, 17]
inactive: Potency [1] > 11.4 µM | activity change, negative = inhibition [2] -10.8% | Potency [11] | activity change, negative = inhibition [3] 1.97% | activity, negative = inhibition [4] -6.95% | Potency [12] > 46 µM | Potency [5] > 46 µM | outcome [6] | Potency [13] | Potency [7] | activity change, negative = inhibition [8] 2.73% | Potency [9] | Potency [14] | Potency [10]
